NIH3T3 tox = Cytotoxic Profiling in NIH 3T3 Cell Line of Diverse Libraries Using Quantitative High-Throughput Screening; NIH 3T3 viability, CellTiter-Glo ATP luminescence, 48-72 h; Potency, µM (titrated, usually from 96.7 µM), for inactives: at the highest dose activity change, negative = cytotoxicity, actives largely listed as inhibitors; actives 4.3% (n = 94,000); further: nearly all actives have a fitted effect of over 55% in size
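Cells were seeded at 400 per well, treated with pin-transferred compound, and kept 48 or 72 hr at 37 °C before CellTiter-Glo addition and luminescence imaging of cellular ATP.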
HEK293 tox = Cytotoxic Profiling in HEK 293 Cell Line of Diverse Libraries Using Quantitative High-Throughput Screening | AID 1345083, 2018 | Potency, µM (highest dose often 115 µM), without a hit: top-dose activity change, negative = cytotoxicity, usual class: inhibitors | actives 6.6% (n = 94,000) | HEK 293 viability, ATP luminescence (CellTiter-Glo), 48-72 h; further: nearly all actives have a fitted effect of over 60% in size
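Luminescence from cellular ATP, measured with CellTiter-Glo, indicates HEK 293 viability. Cells plated at 250 cells/well are treated with compound for 48 or 72 hr at 37 degree Celsius before reagent addition.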
FLuc inh = Firefly luciferase inhibition profiling of diverse chemical library using quantitative high-throughput screening | actives 2.5% (n = 76,000) | Potency, µM (highest dose often 115 µM), usual class: inhibitors | purified P. pyralis luciferase, luminescence, biochemical; further: nearly all actives have a fitted effect of over 65% in size
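FLuc 10nM, D-luciferin 10uM, ATP 10uM, Mg acetate 10mM, Tris acetate pH 7.5, Tween/BSA; cpd qHTS; enzyme added last; CCD luminescence.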
NPR1 antag = Natriuretic polypeptide receptor (hNpr1) antagonism - Primary qHTS; HEK293 hNpr1 GloSensor cGMP, ANP-stimulated luminescence; Potency, µM (highest dose often 46.3 µM), without a hit: top-dose activity change, negative = inhibition, hits mostly inhibitors; actives 1.6% (n = 76,000); AID 1347048, 2019; calls by dose curve; further: nearly all actives have a fitted effect of over 60% in size
Target sequence (P16066 whole entry, looked up): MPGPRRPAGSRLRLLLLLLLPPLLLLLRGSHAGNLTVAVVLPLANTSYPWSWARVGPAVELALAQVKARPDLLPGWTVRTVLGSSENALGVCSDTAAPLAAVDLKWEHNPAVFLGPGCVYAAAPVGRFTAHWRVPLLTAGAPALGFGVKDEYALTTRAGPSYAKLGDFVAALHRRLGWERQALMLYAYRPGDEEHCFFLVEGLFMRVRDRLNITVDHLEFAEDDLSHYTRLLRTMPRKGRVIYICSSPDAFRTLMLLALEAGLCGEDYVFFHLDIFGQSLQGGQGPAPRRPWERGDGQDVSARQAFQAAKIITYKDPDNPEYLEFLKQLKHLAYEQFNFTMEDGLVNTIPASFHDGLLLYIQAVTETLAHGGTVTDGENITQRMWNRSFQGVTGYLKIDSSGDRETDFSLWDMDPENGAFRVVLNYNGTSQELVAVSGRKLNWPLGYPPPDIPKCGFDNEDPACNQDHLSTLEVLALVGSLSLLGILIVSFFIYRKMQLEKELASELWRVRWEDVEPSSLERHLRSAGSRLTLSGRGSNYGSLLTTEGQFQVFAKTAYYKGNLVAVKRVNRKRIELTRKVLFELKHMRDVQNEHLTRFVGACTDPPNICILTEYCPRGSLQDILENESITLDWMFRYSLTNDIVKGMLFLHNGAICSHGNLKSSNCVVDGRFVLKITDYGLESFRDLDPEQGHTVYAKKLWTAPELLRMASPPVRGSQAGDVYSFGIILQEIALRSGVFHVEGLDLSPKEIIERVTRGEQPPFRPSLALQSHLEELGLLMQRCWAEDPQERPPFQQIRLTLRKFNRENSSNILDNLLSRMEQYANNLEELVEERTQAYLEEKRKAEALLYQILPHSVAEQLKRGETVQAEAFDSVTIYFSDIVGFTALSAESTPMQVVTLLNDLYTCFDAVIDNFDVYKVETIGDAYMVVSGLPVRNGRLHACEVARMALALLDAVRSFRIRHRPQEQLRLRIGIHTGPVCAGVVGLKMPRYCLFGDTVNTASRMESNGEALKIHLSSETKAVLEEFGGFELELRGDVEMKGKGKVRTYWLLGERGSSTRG
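Compound pre-incubated 30 min at room temperature on GloSensor-loaded HEK293 cells stably carrying hNpr1 and the pGS-40F cGMP biosensor. Stimulation uses hNppA at 0.1 nM final; luminescence is taken at baseline and 20 min post-agonist.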
Numbers without * were called inactive; i = inactive; u = inconclusive; x = no result given; ! = a repeat was not active; [ ] = remark or other dose. Most compounds without a hit are left out; they make up all but 11% or so of the library. Unless noted, the call rests on the fitted dose curve; in most records, active means well fitted curve in the direction sought with a large enough effect; inconclusive means small, poorly fitted or top-dose-only effect, or another doubt; inactive means no such curve, though single readings can be large; an effect the other way counts as inactive or inconclusive. On the % scale 0 is the no-effect control and ±100 the full control effect; potency means the concentration at half of the fitted maximal effect.

SMILES	NIH3T3 tox	HEK293 tox	FLuc inh	NPR1 antag
CNC(=O)CCn1ncc2cc(OC3CCc4cccc(-c5cnn(C)c5)c43)ccc21 (centres undefined)	u	50.1µM*	i	1.3%[70.6 µM]
NC[C@H]1O[C@H](Cc2cc(-c3ccc(F)cc3)on2)CC[C@@H]1O	-6.1%[174 µM]	u	35.5µM*	14.1µM*
CCc1[nH]c2c(CNC(=O)C(C)O)cc(C)cc2c1C (centres undefined)	-15.7%	-17.3%	i	-8.1%
COc1ccccc1CN1CC(c2noc(-c3cc(C)cc(C)c3)n2)CC1=O (centres undefined)	u	44.7µM*	i	4.2%
CC(=O)N1CCC(N2C[C@@H]3C[C@H]2C(=O)N(Cc2ccc(OC(F)(F)F)cc2)c2ccccc2O3)CC1	u	u	i	-1.4%
O=C1c2c(nc(COc3cccc(F)c3)n2Cc2ccccc2)NCCN1CC1CC1	89.1µM*	100µM*	i	-3.3%[70.6 µM]
O=C(NC1CCCN(c2cc(-c3ccc(F)cc3)[nH]n2)C1)c1cc2ccccc2[nH]1 (centres undefined)	u	39.8µM*	20µM*	-27.0%
O=C(c1ccc2c(c1)OCO2)N1CCc2nc(C3CC3)nc(-c3ccc(Cl)cc3)c2C1	-10.2%	-19.1%	x	x
Cc1noc(C)c1-c1cccc(CCOc2cnc3c(ccn3CC(=O)O)c2)c1	50.1µM*	u	i	-1.7%[70.6 µM]
CC1=C[C@@H](CNC(=O)C(C)(C)C)[C@H](C(C)C)C[C@H]1Cc1nnc(-c2ccncc2)o1	-19.7%[174 µM]	79.4µM*	i	-29.3%[70.6 µM]
O=C(c1ccc2ncccc2c1)N1CCCN(c2cc(-c3ccc(Cl)cc3)[nH]n2)CC1	u	35.5µM*	i	u
O=[S+]([O-])(NC1CCN(Cc2cccc(-c3cccs3)c2)CC1)c1ccccc1	39.8µM*	44.7µM*	x	x
Cc1ccc(NC(=O)c2ccc3c(c2)N(C)C2CCCCCN2C3=O)cc1C (centres undefined)	u	44.7µM*	u	u
Cc1noc(-c2cccc(OC3CN(C(=O)NC4CCCC4)C3)c2)n1	u	79.4µM*	i	-7.6%
COc1ccc(C2Cn3cnc(C(=O)N4CCC(C(=O)NCC5CC5)CC4)c3CO2)cc1 (centres undefined)	i	-7.8%	i	-0.7%
Cc1ccc(NC(=O)c2ccc(CN3C(=O)NC4(CCOCC4)C3=O)cc2)cc1	2.6%	u	15.8µM*	-23.8%
O=C(NCc1ccccc1Cl)C1CCN(C(=O)c2ccc(-c3cccs3)cc2)CC1	39.8µM*	u	x	x
O=C1Cc2c(-c3ccc4ccccc4c3)n[nH]c2CN1CCc1ccncc1	u	u	i	-20.2%[70.6 µM]
COc1ccc(C(=O)NC2CCN(Cc3ccc(-c4cc(F)ccc4OC)cc3)C2)cc1 (centres undefined)	17.8µM*	22.4µM*	x	x
COc1ccccc1C(=O)N1CC(Oc2ccc(F)cc2F)C1	-13.1%	-16.2%	x	x
Cc1nc2c(c(N3CCC(O)(CN4CCCC4)CC3)n1)CCNCC2	1.8%	i	i	2.2%
O=C(Cc1cccc(F)c1)NCCn1ccn2nc(-c3ccc(F)cc3)cc2c1=O	-21.8%	u	u	-16.4%
COc1ccccc1Nc1ccnc(N2CCCC(C(=O)NCCc3ccccc3F)C2)n1 (centres undefined)	u	35.5µM*!	x	x
CN1CCCN(S(=O)(=O)c2ccc(C(F)(F)F)cc2)c2ccccc21	u	39.8µM*	i	-2.9%
Cn1ncc2c(C(=O)N3CCCCC3)cc(-c3ccccc3C(F)(F)F)nc21	-38.4%	u	x	x
SMILES	NIH3T3 tox	HEK293 tox	FLuc inh	NPR1 antag
Fc1ccccc1OCC1CCCN(c2nccc(-c3cccnc3)n2)C1 (centres undefined)	79.4µM*	u	i	-0.5%
Cc1nn(-c2ccc(C(F)(F)F)cc2)c(C)c1[C@@H]1C=C[C@@H](NC(=O)CCCC(=O)O)C1	-2.9%	-5.8%	i	-0.6%
CCNc1cc(N2CCC(CCC(=O)NCC3CC3)CC2)ncn1	-4.5%	u	i	-4.3%
O=C(CCC(F)(F)F)N1CCCC(CCc2c(F)cccc2F)C1 (centres undefined)	u	-28.7%	i	0.0%
O=C1NCc2ccccc2CC12CCN(Cc1ccc(-c3ccccc3)cc1)C2 (centres undefined)	35.5µM*	35.5µM*	x	x
COc1ccc(-c2nc3cc(C)ccc3cc2CN2CCCC(OC)C2)cc1 (centres undefined)	u	u	i	4.9%
CCc1cccc(NC(=O)c2ccc3c(c2)N(CC)C2CCCCCN2C3=O)c1 (centres undefined)	u	31.6µM*	i	1.7%
Cc1ccc(NC(=O)CN2C(=O)NC3(CCCCC3)C2=O)c(C)c1	-14.3%	-4.3%	i	3.8%
CCc1cccc2c(C(CC(=O)NCCC(C)C)c3cccc(OC)c3OC)c[nH]c12 (centres undefined)	u	44.7µM*	i	-1.0%
Cc1cc(C)cc(C(=O)N2CCN(c3cc(-c4ccc(Cl)cc4)[nH]n3)CC2)c1	39.8µM*	39.8µM*	i	u
Cc1ccc(C(=O)NC2CCN(Cc3cccc(-c4cccc(C)c4)c3)CC2)cc1	31.6µM*	39.8µM*	x	x
C[C@H]1CCCN1C(=O)c1nnc(COc2ccc(C#N)cc2)n1-c1ccccc1	35.5µM*	-27.0%[172 µM]	i	-1.3%[70.6 µM]
COc1ccccc1NC(=O)Cn1cccc1-c1nc(-c2ccc(F)cc2)no1	-24.9%	-22.1%	i	-1.5%
Cc1cn2nnc(C(=O)N3CCC(C(=O)Nc4ccc(C)c(Cl)c4)CC3)c2c(=O)[nH]1	-6.5%	12.5%	i	11.6%
c1cc2nc(-c3ccsc3)[nH]c2cn1	u	u	u	-10.4%[70.6 µM]
Cc1cc(-c2nc3ccncc3[nH]2)c(C)o1	u	u	44.7µM*	0.0%[70.6 µM]
COC(=O)N1CCCC(N2C(=O)c3c(c(C)nn3-c3ccccc3)C2C)C1 (centres undefined)	-26.0%	u	x	x
Cc1cc(C)cc(-c2ccc(CN3CCCC3C(=O)NCc3ccc(C(F)(F)F)cc3)cc2)c1 (centres undefined)	35.5µM*	39.8µM*	x	x
COC1CN(c2cccc(F)c2)C12CCN(C(=O)c1ccco1)CC2 (centres undefined)	-6.5%	i	i	4.7%
CN(Cc1cccnc1)c1nc2c(c(=O)[nH]1)CCN(Cc1ccc(C(F)(F)F)cc1)CC2	u	31.6µM*	i	-17.3%
CCCCc1ccc(NC(=O)CN2C(=O)NC(c3ccc(Cl)cc3)C3=C2COC3=O)cc1 (centres undefined)	20µM*	20µM*	i	-21.5%
CN(C)Cc1cc(C[C@@H]2C[C@H](NC(=O)C3CCC3)C2(C)C)no1	-25.2%[174 µM]	u	i	-2.0%[70.6 µM]
COCc1nncn1C1CCN(S(=O)(=O)c2cccc(Cl)c2)CC1	-2.4%	1.4%	i	-0.5%

Screening data: PubChem, National Center for Advancing Translational Sciences (NCATS)
